# From PubChem BioAssay (Tox21)
# Results filed as inconclusive are left out. A number with no mark means an inactive call. Active and inactive are the calls of the source. The call rests on the fitted dose curve; in most records, active means well fitted curve in the direction sought with a large enough effect in the repeat runs; inconclusive means weak or mixed curves; inactive means no such curve, though single readings can be large; an effect the other way counts as inactive or inconclusive.
# Experiment: Human pregnane X receptor (PXR) small molecule agonists, qHTS cell viability counter screen (AID 1346977); further: nearly all actives have a fitted effect of over 50% in size; further: potency means the concentration at half of the fitted maximal effect
# Settings: PXR-Luc HepG2 viability, CellTiter-Fluor, 24 h; series mostly up to 92.4 µM; activity change, negative = cytotoxicity: at the top concentration
# Method in brief: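 After a 5hr pre-incubation, PXR-Luc HepG2 cells received compounds plus positive control in DMSO and were kept 24hr at 37C. Cell viability was quantified by fluorescence from CellTiter-Fluor added for the final hour.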
# On the % scale 0 is the no-effect control and ±100 the full control effect.
Structure (SMILES),"activity change, negative = cytotoxicity",Potency
COc1cc(CNC(=O)CCCC/C=C/C(C)C)ccc1O,-11.5%,
O=C(O)c1ccccc1-n1cc(C(=O)O)c(=O)c2cc(Nc3c(F)cc(F)cc3Cl)c(Cl)cc21,10.1%,
CC(C)CCCCCOC(=O)CS,-0.556%,
O=c1[nH][nH]c2ccccc12,-0.475%,
C=C(C)C(=O)OCCCCCCCCCCOC(=O)C(=C)C,-3.71%,
Cc1ccc(S(=O)(=O)NC(=O)NC2CCCC2)cc1,5.68% [at 42.5 µM],
O=C(N[C@@H](Cc1ccccc1)[C@@H](O)C(=O)N1C[C@@H](O)[C@@H](O)C1)c1cc2cc(Cl)ccc2[nH]1,-0.504%,
CCCCCCCCOCCCN,,61.1 µM (active)
CC(C)Oc1ccccc1O,14.7%,
CCCc1ccc(OC)cc1,-0.397%,
O=C(O)c1cc(C(=O)O)c(C(=O)O)cc1C(=O)O,8.15%,
Cc1cc(C)c(C)c(O)c1,7.35%,
FC(F)(Cl)C(F)(Cl)Cl,-0.206%,
CCc1ccc2c(c1)C(=O)c1ccccc1C2=O,-20.8%,
Cc1c(-c2cccnc2)c2ccccc2n1CCCCC(=O)O,0.102%,
C=CCCC,13.4%,
CCCCCCC/C=C/C=O,11.6%,
C=CC(=O)NC(C)(C)C,9.28%,
CC(C)CC(C)(C)C,-0.767%,
C=Cc1ccc(C=C)cc1,0.78%,
C(/C=C/C=C/Nc1ccccc1)=Nc1ccccc1,16.6%,
O=C(Nc1ccc2c(c1)Cc1ccccc1-2)C(F)(F)F,-1.61%,
O=C(OCCN1CCOCC1)c1cccnc1Nc1cccc(C(F)(F)F)c1,10.3% [at 42.5 µM],
CC[C@H](NC(C)C)[C@H](O)c1ccc(O)c2[nH]c(=O)ccc12,14% [at 42.5 µM],
C1=COCCC1,12.6%,
COc1ccc(C(=O)c2ccc(C)cc2)c(O)c1,-4.74%,
CC(=O)S[C@H](C(=O)N[C@H]1Cc2ccccc2[C@H]2CCC[C@@H](C(=O)O)N2C1=O)C(C)C,2.35%,
CCCCCCOC(=O)c1ccccc1,6.45%,

# Experiment: Caspase-3/7 induction in HepG2 cells by small molecules, qHTS assay (AID 1346978); further: nearly all actives have a fitted effect of over 15% in size
# Settings: HepG2 caspase-3/7 activation, Caspase-Glo luminescence, 17 h; series mostly up to 92.4 µM; caspase activation: at the top concentration
# Method in brief: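 Caspase-3/7 induction was measured by Caspase-Glo 3/7 luminescence (30 min, room temperature) after a 17 hr compound exposure of wild-type HepG2 cells seeded at 2,000 per well and pre-incubated 5 hr.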
row,Structure (SMILES),caspase activation
1,COc1cc(CNC(=O)CCCC/C=C/C(C)C)ccc1O,0.928%
2,O=C(O)c1ccccc1-n1cc(C(=O)O)c(=O)c2cc(Nc3c(F)cc(F)cc3Cl)c(Cl)cc21,0.729%
3,O=C(Nc1ccccc1)c1cc([N+](=O)[O-])ccc1Cl,6.37%
4,C[C@H]1C[C@H]2[C@@H]3CCC4=CC(=O)C=C[C@]4(C)[C@@]3(F)[C@@H](O)C[C@]2(C)[C@@]1(O)C(=O)COP(=O)(O)O,0.341%
5,CC(C)CCCCCOC(=O)CS,-1.01%
6,O=c1[nH][nH]c2ccccc12,-1.82%
7,C=C(C)C(=O)OCCCCCCCCCCOC(=O)C(=C)C,-0.0132%
8,Cc1ccc(S(=O)(=O)NC(=O)NC2CCCC2)cc1,0.0389% [at 42.5 µM]
9,CCCCCCCCOCCCN,-2.4%
10,O=Cc1ccc([N+](=O)[O-])cc1,1.2%
11,CCCN(C1CCN(C(=O)C2CCNCC2)CC1)[C@@H]1CCc2ccc(OC)cc2C1,0.305%
12,CCCc1ccc(OC)cc1,-0.0221%
13,CCOc1cc(OCC)c(C(C)=O)cc1OCC,-0.986%
14,O=C(O)c1cc(C(=O)O)c(C(=O)O)cc1C(=O)O,1.03%
15,Cc1c(-c2cccnc2)c2ccccc2n1CCCCC(=O)O,11.1%
16,C=CCCC,-0.961%
17,CCC(C)C1N=C(C)C(C)S1 (configuration not stated),1.93%
18,Clc1ccccc1-c1nc(-c2ccncc2)no1,-5.48% [at 42.5 µM]
19,C=CC(=O)NC(C)(C)C,-1.97%
20,CC(C)CC(C)(C)C,3.27%
21,COc1ccc(/C=C/c2cc(OC)cc(=O)o2)cc1,-6.87% [at 42.5 µM]
22,C=Cc1ccc(C=C)cc1,0.222%
23,C(/C=C/C=C/Nc1ccccc1)=Nc1ccccc1,-0.532%
24,O=C(OCCN1CCOCC1)c1cccnc1Nc1cccc(C(F)(F)F)c1,-3.86% [at 42.5 µM]
25,CC[C@H](NC(C)C)[C@H](O)c1ccc(O)c2[nH]c(=O)ccc12,-2.14% [at 42.5 µM]
26,Clc1cc(Cl)c2c(c1)N=C1CCCCCN1C2,-0.0141% [at 42.5 µM]
27,COc1ccc(C(=O)c2ccc(C)cc2)c(O)c1,-2.17%
28,CCCCCCOC(=O)c1ccccc1,1.94%
29,O=C1c2ccccc2C(=O)c2c1ccc(O)c2O,-9.09% [at 42.5 µM]
